Test results from a collection of fitness landscapes (doi:10.1038/s41467-024-54723-y).
Over roughly 18,000 sequences, “TetR repression strength (sort-seq, GFP reporter)” has its median near 0.23; the highest 2% begin near 0.68. The list comes from a sample in which the highest values are over-represented; it also holds similar and randomly drawn sequences.

The sequences below were run against TetR (class B, Tn10) (UniProt P04483) (assay: TetR repression strength (sort-seq, GFP reporter) (relative to tetO2 = 1); higher = stronger repression). Settings: E. coli.
TetR (class B, Tn10), sequence (P04483 whole entry): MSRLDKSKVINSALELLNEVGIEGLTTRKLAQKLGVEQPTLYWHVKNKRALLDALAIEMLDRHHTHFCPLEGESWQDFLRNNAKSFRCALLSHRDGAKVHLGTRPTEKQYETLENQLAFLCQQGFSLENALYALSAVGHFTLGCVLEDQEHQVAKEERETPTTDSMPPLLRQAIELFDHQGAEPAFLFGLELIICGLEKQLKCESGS
In short: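 Repression strength was calculated by subtracting the read-weighted mean bin from the top bin index plus one and dividing by the unaltered operator's value. The plasmid library was low-copy in E. coli SIG10-MAX, with eight randomized operator positions between a constitutive promoter and sfGFP and constitutive TetR. Cultures grew 5 h at 37 °C in LB containing 50 µg/mL chloramphenicol before 10^6 cells were sorted by FACS into 13 fluorescence bins, each sequenced on Illumina. Three independent transformations were averaged for members having ≥30 reads in all replicates and a CV ≤0.5.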
With TCCCGTATAGTCGGGGAGA the TetR repression strength was 0.216. Work on TCCCATGGAGTTTTAGAGA yielded a TetR repression strength of 0.281. TCCCTACGAGTACTCGAGA showed a TetR repression strength of 0.207. Work on TCCCGTACAGTGGGGGAGA yielded a TetR repression strength of 0.145. For TCCCTATCAGTCCTCGAGA, the TetR repression strength was 0.747. Work on TCCCTATCAGTCATTGAGA yielded a TetR repression strength of 0.708. TCCCTGCAAGTTTCGGAGA showed a TetR repression strength of 0.0543. In the case of TCCCGATAAGTTGCGGAGA, the TetR repression strength is reported as 0.185. In the case of TCCCCGCCAGTTGGCGAGA, the TetR repression strength is reported as 0.16. TCCCCTGTAGTAGGGGAGA showed a TetR repression strength of 0.261. Sequence TCCCTTCGAGTTCTCGAGA has a TetR repression strength of 0.207. TCCCGGTCAGTCCTCGAGA gave a TetR repression strength of 0.15. TCCCGTCAAGTGTCCGAGA gave a TetR repression strength of 0.279. For TCCCTATCAGTTGTGGAGA, the TetR repression strength was 0.726. In the case of TCCCTAGCAGTTGTAGAGA, the TetR repression strength is reported as 0.509. TCCCTCTAAGTTATAGAGA was tested, and the TetR repression strength was 0.703. Work on TCCCCAAAAGTTTTGGAGA yielded a TetR repression strength of 0.276. In the case of TCCCTATCAGTGCCTGAGA, the TetR repression strength is reported as 0.467. In the case of TCCCTCAGAGTTGGTGAGA, the TetR repression strength is reported as 1.2. Work on TCCCCAATAGTAGATGAGA yielded a TetR repression strength of 0.672. Work on TCCCCTTCAGTCCCAGAGA yielded a TetR repression strength of 1.12. Work on TCCCGGTTAGTTAGCGAGA yielded a TetR repression strength of 0.363. TCCCGAGCAGTGGAGGAGA showed a TetR repression strength of 0.35. With TCCCAGAGAGTTAGCGAGA the TetR repression strength was 0.557. Sequence TCCCCTTCAGTAGCGGAGA has a TetR repression strength of 0.344. In the case of TCCCGACGAGTAGTGGAGA, the TetR repression strength is reported as 0.171. For TCCCCGAAAGTCGCGGAGA, the TetR repression strength was 0.128. TCCCGTCAAGTGGATGAGA showed a TetR repression strength of 0.109. For TCCCTATCAGTGGCGGAGA, the TetR repression strength was 0.715. Sequence TCCCGGCAAGTGCTTGAGA has a TetR repression strength of 0.155. With TCCCGTCTAGTTAAGGAGA the TetR repression strength was 0.811. TCCCGTGTAGTTGCAGAGA showed a TetR repression strength of 0.976. Work on TCCCATTTAGTCTGTGAGA yielded a TetR repression strength of 0.192. Sequence TCCCTCTCAGTGACAGAGA has a TetR repression strength of 0.607. Work on TCCCGCGTAGTAGGGGAGA yielded a TetR repression strength of 0.425. Work on TCCCGTGGAGTGTTGGAGA yielded a TetR repression strength of 0.325. With TCCCGGGCAGTTCAAGAGA the TetR repression strength was 0.417. With TCCCAGTAAGTCAGAGAGA the TetR repression strength was 0.066. TCCCATGGAGTCGGTGAGA was tested, and the TetR repression strength was 0.0966. For TCCCCCCCAGTGGATGAGA, the TetR repression strength was 0.232. Sequence TCCCGGCTAGTGTGGGAGA has a TetR repression strength of 0.221. With TCCCTATCAGTGCTTGAGA the TetR repression strength was 0.701. TCCCAAGAAGTTGCGGAGA was tested, and the TetR repression strength was 0.21. TCCCAGTAAGTAGCCGAGA gave a TetR repression strength of 0.0168. With TCCCTTTCAGTTATTGAGA the TetR repression strength was 0.55. TCCCTCGAAGTGCTTGAGA was tested, and the TetR repression strength was 0.406. TCCCCATCAGTAACGGAGA gave a TetR repression strength of 0.304. TCCCGGGGAGTCCTCGAGA gave a TetR repression strength of 0.242. Work on TCCCCTTCAGTACGAGAGA yielded a TetR repression strength of 0.251. For TCCCGTTCAGTGAGAGAGA, the TetR repression strength was 0.516. TCCCTTTGAGTATGCGAGA gave a TetR repression strength of 0.127. With TCCCGACAAGTTATCGAGA the TetR repression strength was 0.226. For TCCCATTCAGTATCGGAGA, the TetR repression strength was 0.159. TCCCAGCGAGTTAGAGAGA was tested, and the TetR repression strength was 0.815. TCCCGCGTAGTAGGAGAGA showed a TetR repression strength of 0.691. TCCCCCACAGTTATAGAGA gave a TetR repression strength of 0.524. For TCCCGTGTAGTGTTAGAGA, the TetR repression strength was 0.24. In the case of TCCCCCAGAGTCGACGAGA, the TetR repression strength is reported as 0.84. With TCCCTGTGAGTCGCAGAGA the TetR repression strength was 0.172. In the case of TCCCTTGTAGTCCGGGAGA, the TetR repression strength is reported as 0.387. TCCCTAAAAGTTTGAGAGA gave a TetR repression strength of 0.334. For TCCCGTGCAGTGCCCGAGA, the TetR repression strength was 0.361. TCCCGTCAAGTGGTTGAGA gave a TetR repression strength of 0.152. TCCCTTTTAGTGCATGAGA showed a TetR repression strength of 0.711. In the case of TCCCTAGCAGTAGTAGAGA, the TetR repression strength is reported as 0.681. With TCCCGTACAGTTCATGAGA the TetR repression strength was 1.18. Work on TCCCTTCGAGTTCTGGAGA yielded a TetR repression strength of 0.328. TCCCATATAGTTTGGGAGA gave a TetR repression strength of 0.175. In the case of TCCCACGGAGTCTGGGAGA, the TetR repression strength is reported as 0.0855. TCCCTCTTAGTTTGCGAGA gave a TetR repression strength of 0.796. TCCCTGAGAGTCGTGGAGA was tested, and the TetR repression strength was 0.239. Sequence TCCCGGAGAGTATGCGAGA has a TetR repression strength of 0.159. For TCCCGTTCAGTGCGAGAGA, the TetR repression strength was 0.0532. Sequence TCCCGTGGAGTGGCCGAGA has a TetR repression strength of 0.159. TCCCGGAAAGTGACCGAGA was tested, and the TetR repression strength was 0.203. With TCCCTTTCAGTGACCGAGA the TetR repression strength was 0.946. In the case of TCCCGCTGAGTCCGGGAGA, the TetR repression strength is reported as 0.401. Work on TCCCAGCGAGTATGAGAGA yielded a TetR repression strength of 0.0754. For TCCCAGTTAGTGGGTGAGA, the TetR repression strength was 0.172. TCCCGGTAAGTGGGTGAGA was tested, and the TetR repression strength was 0.141. For TCCCTATCAGTTGTTGAGA, the TetR repression strength was 0.441. Sequence TCCCGACGAGTCGACGAGA has a TetR repression strength of 0.178. TCCCCACGAGTGAGGGAGA showed a TetR repression strength of 0.217. TCCCGCGGAGTCCTCGAGA showed a TetR repression strength of 0.294. For TCCCTGATAGTTCGAGAGA, the TetR repression strength was 0.244. TCCCTTCTAGTTGCTGAGA gave a TetR repression strength of 0.73. Sequence TCCCGCGCAGTGACCGAGA has a TetR repression strength of 0.219. Work on TCCCGCTAAGTTAGGGAGA yielded a TetR repression strength of 0.286. With TCCCGAGTAGTTAACGAGA the TetR repression strength was 0.857. With TCCCATTCAGTTATAGAGA the TetR repression strength was 0.596. For TCCCAACGAGTCAACGAGA, the TetR repression strength was 0.366. TCCCGAGAAGTCGCGGAGA gave a TetR repression strength of 0.0355. Work on TCCCATCCAGTGCTTGAGA yielded a TetR repression strength of 0.267. TCCCTTAAAGTACAGGAGA was tested, and the TetR repression strength was 0.125. For TCCCTTTGAGTCTATGAGA, the TetR repression strength was 0.804. Work on TCCCAGGCAGTCGGCGAGA yielded a TetR repression strength of 0.25. TCCCAGGCAGTGCTTGAGA showed a TetR repression strength of 0.113. TCCCTTAGAGTGGTCGAGA gave a TetR repression strength of 0.215. TCCCTGGGAGTTAGTGAGA gave a TetR repression strength of 0.146. With TCCCCAGTAGTTTGCGAGA the TetR repression strength was 0.202. TCCCTGGCAGTTTTTGAGA was tested, and the TetR repression strength was 0.196. TCCCTCTCAGTGTGGGAGA gave a TetR repression strength of 0.234. With TCCCCTTAAGTGTATGAGA the TetR repression strength was 0.348. TCCCCGTCAGTGTGCGAGA showed a TetR repression strength of 0.333.
